Experimental data reported in PubChem BioAssay AID1159580 (chemical genetic matrix, 2015).
The campaign covered roughly 5,500 compounds. About 2,000 (36%) were called active. Inconclusive results (about 18%) are left out. No stated cut-off is given here; in the data, active means normalized growth mostly below about 0.91 (no sharp cut-off); inconclusive means no clear call, values can overlap the other calls; inactive means mostly above about 0.92. This is one part of the list.

Test: chemical genetic growth profiling, strain panel (AID 1159580);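 further: tested at 20 µM; growth read once vehicle control cultures reached saturation at 30 °C; 1 = growth at the plate median or of vehicle wells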
Settings: S. cerevisiae deletion strains, growth OD

Measured: normalized growth

CCCN1CCC[C@@H]2Cc3nc(N)ncc3C[C@H]21
inactive: locus YAL013W, strain DEP1, stronger effect = lower value 1.02 | locus YAL040C, strain CLN3, stronger effect = lower value 1.01 | locus YCL061C, strain MRC1 (second series), stronger effect = lower value 1.01 | locus YDR363W, strain ESC2, stronger effect = lower value 0.999 | locus YER002W, strain NOP16, stronger effect = lower value 1.02 | locus YMR307W, strain GAS1, stronger effect = lower value 0.995 | locus YNL128W, strain TEP1, stronger effect = lower value 1.01 | locus YNL175C, strain NOP13, stronger effect = lower value 1.02 | locus YNL197C, strain WHI3, stronger effect = lower value 1.01 | locus YNL224C, strain SQS1, stronger effect = lower value 1.01 | locus YNL322C, strain KRE1, stronger effect = lower value 0.999 | locus YOR083W, strain WHI5 (second series), stronger effect = lower value 1.01 | locus YPL241C, strain CIN2, stronger effect = lower value 1
